HT1080 IDH1KD tx: HT-1080 IDH1 knockdown cell toxicity (counter line). 360,000 compounds, 2% hits. AID 686971. HT-1080 IDH1 knockdown viability, ATP luminescence, 48 h. Potency, µM (top dose mostly 46.1 µM), usual class: cytotoxic
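Cytotoxicity counter-line: IDH1KD HT-1080, 48 h, CellTiter-Glo. Curves classed by r2, magnitude and activity.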
KB-V1 cytotox: kills drug-selected multidrug resistant KB-V1 cells; KB-V1 MDR cells viability, CellTiter-Glo, 72 h; Potency, µM (top dose mostly 46.1 µM), hits mostly cytotoxic; 400,000 compounds, 3.4% hits; AID 1347076; also: nearly all actives have a fitted effect of over 60% in size
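Readout: CellTiter-Glo luminescence, 10 min after addition. Cells: KB-V1 MDR subline, 72 h at 37 degrees C with compound. Analysis: corrected, normalized data fitted to concentration-effect curves.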
KB-3-1 cytotox: KB-3-1 parental cell cytotoxicity; KB-3-1 viability, CellTiter-Glo ATP luminescence, 72 h; Potency, µM (titrated, usually from 46.1 µM), actives largely listed as cytotoxic; 400,000 compounds, 1.4% hits; AID 1347075; also: nearly all actives have a fitted effect of over 60% in size
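Luminescent ATP read-out (CellTiter-Glo) measures survival of drug-naive KB-3-1 cells after 72 h compound exposure at 37 °C. Titration series was screened from lowest to highest concentration, with DMSO vehicle plates as background controls.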
DT40 TDP1 no CPT: qHTS for Inhibitors of human tyrosyl-DNA phosphodiesterase 1 (TDP1): qHTS in cells in absence of CPT; DT40 Tdp1-/- hTDP1 cells, no CPT, ATP luminescence, 48 h; 420,000 compounds, 15% hits; Potency, µM (titrated, usually from 46.2 µM), hits mostly inhibitors; also: nearly all actives have a fitted effect of over 55% in size
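Luminescent ATP content (CellTiter-Glo) served as the growth readout. Knockout chicken DT40 cells expressing human TDP1 were exposed to compounds without camptothecin for a minimum 48 hr at 37 °C.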
HT1080NT lethal: kills 2HG-producing HT-1080-NT fibrosarcoma cells | HT-1080-NT fibrosarcoma viability, CellTiter-Glo ATP luminescence, 48 h | Potency, µM (doses to about 46.1 µM), actives largely listed as cytotoxic | 360,000 compounds, 1.6% hits | AID 686970;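 also: NT is the 2HG producing partner of a matched IDH1 knockdown line; nearly all actives have a fitted effect of over 55% in size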
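Read-out is CellTiter-Glo luminescence after 10 minutes at room temperature, following 48 hours' compound treatment of HT-1080-NT cells (750 cells/well, RPMI, 5% FBS, 37 degrees C).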
DT40 TDP1 CPT: growth inhibition of DT40 Tdp1-/-;hTDP1 cells with camptothecin (screen for TDP1 inhibitors); 420,000 compounds, 12% hits; AID 686979; Potency, µM (series often up to 46.2 µM), usual class: inhibitors; chicken DT40 Tdp1-/-;hTDP1 cells + 20 nM CPT, ATP luminescence, 48 h; also: nearly all actives have a fitted effect of over 55% in size
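Cell growth measured by CellTiter-Glo luminescence after a minimum 48 h, 37 C compound exposure with 20 nM CPT in Tdp1-knockout DT40 cells stably expressing hTDP1, seeded 400/well; qHTS titration format.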
Each line names hits and unclear results; the compound was inactive in the other large screens. This is a sample that favours compounds with a hit; in the whole collection about 19% have one here. Calls follow the shape of the dose curve; as a rule, active = well fitted curve in the direction sought with a large enough effect; inconclusive = small, poorly fitted or top-dose-only effect, or another doubt; inactive = no such curve, though single readings can be large; an effect the other way counts as inactive or inconclusive.

CCc1ccc(NC(=O)Cn2nnc(C(=O)Nc3ccc(F)cc3)c2N)cc1	none (no result: HT1080 IDH1KD tx, KB-V1 cytotox, KB-3-1 cytotox, HT1080NT lethal)
COc1ccc(OC)c(/C=N/NC(=O)CCN2CCN(C(c3ccccc3)c3ccccc3)CC2)c1	KB-V1 cytotox inconclusive, DT40 TDP1 no CPT 16.4µM, HT1080NT lethal inconclusive, DT40 TDP1 CPT inconclusive
CCC1=NN(C(=O)Cc2ccc(OC)cc2)C(O)(C(F)(F)F)C1 (centres undefined)	HT1080 IDH1KD tx inconclusive, DT40 TDP1 no CPT 20.6µM, DT40 TDP1 CPT 29.1µM
COc1cc(Cn2c(=O)sc3ccccc32)ccc1OCCC(C)C	DT40 TDP1 no CPT inconclusive, DT40 TDP1 CPT inconclusive (no result: HT1080 IDH1KD tx, HT1080NT lethal)
COc1ccc(C2c3cc4c(cc3OC(N3CCOCC3)C2C)OCO4)c(OC)c1 (centres undefined)	HT1080 IDH1KD tx inconclusive, KB-V1 cytotox inconclusive, KB-3-1 cytotox 4.6µM, DT40 TDP1 no CPT 4.1µM, HT1080NT lethal inconclusive, DT40 TDP1 CPT 5.2µM
CC(=O)Oc1cc2c(s1)CCN(C(C(=O)C1CC1)c1ccccc1F)C2 (centres undefined)	none (no result: HT1080 IDH1KD tx, KB-V1 cytotox, KB-3-1 cytotox, HT1080NT lethal)
C/C(=N\NC(=O)c1ccc(O)cc1)c1cccc(NC(=O)c2ccc(Cl)cc2)c1	DT40 TDP1 no CPT 12µM, DT40 TDP1 CPT inconclusive
CC(C)(C)NC(=O)C(C1CC1)n1c(=O)c(-c2ccco2)nc2ccccc21 (centres undefined)	DT40 TDP1 no CPT 16µM, DT40 TDP1 CPT inconclusive
CSc1ccccc1C(=O)N1CCN(c2cccc(Cl)c2)CC1	HT1080 IDH1KD tx 23.1µM, KB-V1 cytotox 16.4µM, DT40 TDP1 no CPT inconclusive, HT1080NT lethal inconclusive, DT40 TDP1 CPT inconclusive
CC(C)(C)[C@@H]1C=C(C(=O)N2CCN(Cc3ccc4c(c3)OCO4)CC2)O[C@H](OCc2ccc(CO)cc2)C1	DT40 TDP1 no CPT 16µM, DT40 TDP1 CPT inconclusive
Cc1cc(C)cc(OCCSc2nc3ccc(NC(=O)c4ccc5c(c4)OCO5)cc3s2)c1	DT40 TDP1 no CPT 5.17µM, DT40 TDP1 CPT inconclusive (no result: HT1080 IDH1KD tx, HT1080NT lethal)
CC(=O)N1CCc2c(sc3c2c(=O)n(-c2ccccc2)c(=O)n3CC(=O)Nc2ccccc2C)C1	KB-V1 cytotox inconclusive (no result: HT1080 IDH1KD tx, HT1080NT lethal)
CN(CCO)S(=O)(=O)c1ccc2c(c1)C(=NNC(N)=O)c1cc(S(=O)(=O)N(C)CCO)ccc1-2	none
CN1C[C@@H]2C(c3ccccc3)C3(c4ccc(C#N)cc4)CC2(C3)[C@H]1c1ccccc1 (some centres undefined)	DT40 TDP1 no CPT inconclusive, DT40 TDP1 CPT inconclusive
CCc1nc2ccccc2c(C(=O)OCc2nc3ccccc3c(=O)[nH]2)c1C	HT1080 IDH1KD tx 18µM, KB-V1 cytotox inconclusive, KB-3-1 cytotox inconclusive, DT40 TDP1 no CPT 4.6µM, HT1080NT lethal 10µM, DT40 TDP1 CPT 3.3µM
S=C(NC1CCCCC1)N1CCOCCOCCN(C(=S)NC2CCCCC2)CCOCCOCC1	HT1080 IDH1KD tx inconclusive, KB-3-1 cytotox inconclusive, DT40 TDP1 no CPT inconclusive, HT1080NT lethal inconclusive, DT40 TDP1 CPT inconclusive
CC(=O)Nc1ccc(S(=O)(=O)N(Cc2ccccc2)c2ccccc2F)cc1	DT40 TDP1 no CPT inconclusive
N#CC1=C(N)OC2=C(CC/C2=C\c2ccccc2)C1c1ccccc1 (centres undefined)	KB-V1 cytotox inconclusive, KB-3-1 cytotox inconclusive, DT40 TDP1 no CPT 10µM, DT40 TDP1 CPT 13µM
Cc1ccc(-n2ncc(C(=O)Nc3cc(Cl)ccc3C)c2C2CCNCC2)cc1C	KB-V1 cytotox inconclusive, DT40 TDP1 no CPT 23µM, DT40 TDP1 CPT 16µM
COc1ccc(-c2cc(C(F)F)n3ncc(C(=O)NCCCN4CCCC4=O)c3n2)cc1	KB-V1 cytotox inconclusive, DT40 TDP1 no CPT 16µM, DT40 TDP1 CPT inconclusive
CC(=O)Nc1ccc2nc(SCC(=O)N3CCOCC3)sc2c1	none
CCOc1ccc(-n2c(C)cc(/C=N/NC(=O)C(N)=O)c2C)cc1	none
CNC(=S)NNC(=O)c1cc(C(C)(C)C)nn1Cc1ccc(F)cc1	DT40 TDP1 no CPT 16µM, DT40 TDP1 CPT inconclusive
COc1ccccc1N1CCN(CC(O)COCCOc2ccc(Br)cc2)CC1 (centres undefined)	HT1080 IDH1KD tx inconclusive, KB-V1 cytotox inconclusive, DT40 TDP1 no CPT inconclusive, DT40 TDP1 CPT 16µM
Cc1ccc(C(=O)NCc2ccco2)cc1S(=O)(=O)N1CCCCC1	KB-V1 cytotox inconclusive
COc1ccc(-n2cccc2C=O)cc1	KB-V1 cytotox inconclusive, DT40 TDP1 CPT inconclusive
